# Measurements from PubChem BioAssay AID1619 (SRMLSC, 2009).
# The whole screen tested about 220,000 compounds, of which about 830 (0.38%) were called active. Only a sample is shown. Entries with a potency or affinity are not part of this list. A number with no mark means an inactive call.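 How the source made its calls: active means compound inhibiting the enzyme by more than half at any dose during confirmatory dose-response retesting; inconclusive means strong single-dose inhibitors picked by rank but not retested; inactive means the rest.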
# Target: Leucine aminopeptidase (Plasmodium falciparum (isolate 3D7)) (UniProt Q8IL11)
# Sequence (Q8IL11 whole entry, looked up): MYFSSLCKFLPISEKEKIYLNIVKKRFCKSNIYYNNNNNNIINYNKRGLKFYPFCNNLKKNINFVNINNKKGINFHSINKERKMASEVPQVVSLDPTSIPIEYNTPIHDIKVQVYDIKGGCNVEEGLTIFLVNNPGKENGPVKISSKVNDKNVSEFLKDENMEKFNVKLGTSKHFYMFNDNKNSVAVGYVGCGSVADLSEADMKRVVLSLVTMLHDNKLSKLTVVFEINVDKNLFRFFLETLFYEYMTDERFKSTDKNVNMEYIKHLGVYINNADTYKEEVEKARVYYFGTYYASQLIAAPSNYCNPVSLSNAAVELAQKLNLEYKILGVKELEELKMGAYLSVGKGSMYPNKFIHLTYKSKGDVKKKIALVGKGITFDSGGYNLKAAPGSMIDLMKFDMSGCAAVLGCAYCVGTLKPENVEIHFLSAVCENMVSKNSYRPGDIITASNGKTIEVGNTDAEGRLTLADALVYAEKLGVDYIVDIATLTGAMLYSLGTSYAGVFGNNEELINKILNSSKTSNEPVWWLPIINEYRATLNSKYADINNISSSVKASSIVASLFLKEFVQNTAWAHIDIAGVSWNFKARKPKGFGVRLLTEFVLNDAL
# Experiment: P. falciparum M17LAP inhibitors, primary screen, biochemical, fluorogenic H-Leu-NHMec substrate, 1536-well (AID 1619);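 further: plate controls were full reaction with DMSO carrier for no effect and no enzyme background for full effect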
# Details: recombinant M17LAP, H-Leu-NHMec fluorogenic kinetic assay; at 30 µM; hits give high values
row,SMILES,inhibition [%]
1,O=C(COC(=O)c1cccc(S(=O)(=O)N2CCOCC2)c1)Nc1ncc(C(F)(F)F)cc1Cl,4.29
2,C/C(CC(=O)Nc1cc(C)ccn1)=N\NC(=O)c1cccc(C)c1,36.6
3,C/C(CC(=O)Nc1cc(C)ccn1)=N\NC(=O)C(=O)Nc1cccc(C)c1,17.6
4,c1ccc(CSc2ncnc3c2cnn3-c2ccccc2)cc1,6.75
5,CC(=O)CSc1ncnc2c1cnn2-c1ccccc1,-3.85
6,O=C1N/C(=C/c2cccn2-c2ccccc2)C(=O)N1Cc1ccccc1F,2.46
7,O=C(O)c1cccc(-n2cccc2/C=C2\NC(=O)N(Cc3ccc(F)cc3)C2=O)c1,14.1
8,COc1ccc(C(=O)OCC(=O)Nc2nc3c(F)c(F)c(F)cc3s2)cc1OC,-4.12
9,CCOc1ccccc1OCC(=O)Nc1nnc(COC)s1,-14
10,COc1ccc(-c2c[nH]c(=O)[nH]c2=O)cc1OC,7.18
11,COc1ccc(-c2cc(=O)[nH]c(=O)[nH]2)cc1,6.04
12,COc1ccc(-c2cn(-c3cccc(C)c3)c(=O)[nH]2)cc1OC,12.5
13,COc1cccc(-c2cc(=O)[nH][nH]2)c1,-0.06
14,Cn1nc(-c2ccc(NCCO)c([N+](=O)[O-])c2)c2ccccc2c1=O,-6.44
15,Cc1nn(-c2ccccn2)c(N)c1N=O,13.8
16,O=C(CN1C2=NCCCN2c2ccccc21)c1cccs1,-10.1
17,CCN1C(=O)/C(=C/c2cccs2)SC1=Nc1ccc(OC)cc1,-1.72
18,COc1ccc(OCC(=O)Nc2cccc(C(=O)Nc3ccccc3C(=O)O)c2)cc1,37
19,CC(C)c1ccc(OCC(=O)Nc2cccc(C(=O)Nc3ccccc3C(=O)O)c2)cc1,5.28
20,Cc1cc2nc(SC(C)C(=O)O)[nH]c2cc1C (stereo not drawn),19.5
21,CC(Sc1nc2ccccc2[nH]1)C(=O)O (stereo not drawn),4.99
22,COc1ccc(-n2nc(N)c3c(=O)oc(N(C)C)nc32)cc1,3.39
23,NC(=O)CN(c1ccccc1)C1SC(=O)N(Cc2ccccc2)C1=O (stereo not drawn),-3.19
24,COC(=O)c1cccc(CN2C(=O)SC(Nc3ccc(C)cc3)C2=O)c1 (stereo not drawn),2.69
25,Cc1ccc(N(CC(N)=O)C2SC(=O)N(Cc3ccccc3)C2=O)cc1 (stereo not drawn),8.98

row,SMILES,inhibition [%]
1,Cc1ccc(NC2SC(=O)N(Cc3cccc(C(=O)O)c3)C2=O)c(C)c1 (stereo not drawn),-1
2,O=C(O)CN1C(=O)SC(Nc2ccccc2)C1=O (stereo not drawn),15.1
3,COC(=O)c1cccc(CN2C(=O)SC(Nc3ccccc3)C2=O)c1 (stereo not drawn),2.34
4,O=C1Nc2ccccc2S/C1=C/c1cccs1,4.97
5,CCCCCCOc1cccc(N)c1,-6.2
6,COc1ccc(S(=O)(=O)N(CC(=O)N/N=C/c2cccs2)c2cc(C)cc(C)c2)cc1OC,-9.62
7,Cc1ccc(O)c(CNn2cnnc2)c1,-3.08
8,C/C(=N\O)c1oc2ccc3c(C)cc(=O)oc3c2c1C,2.81
9,COc1nc(N(CC(N)=O)S(=O)(=O)c2ccccc2)nc(C)c1Cl,-8.61
10,Cc1ccc(-n2nnnc2CN2CCCCC2)cc1,-0.54
11,COC(=O)c1scc(C)c1N/N=C(\C)c1cc(F)c(Cl)cc1F,-1.99
12,Cn1ncc(Cl)c1C(=O)N/N=C/c1cc2c(cc1[N+](=O)[O-])OCO2,10.6
13,CCCc1ncc(C(O)c2ccc(OC)cc2)n1C (stereo not drawn),-6.37
14,Cc1ccc(Oc2ccc(NC(=O)CSc3n[nH]c(N)n3)cc2)cc1,-7.16
15,Cc1ccc(NC(=O)CN(C)C(=O)CSc2nc(C)cs2)cc1,-4.97
16,Cc1ccc(NC(=O)CN(C)C(=O)CSc2nc3ccccc3o2)cc1,3.63
17,Cc1ccc(CNC(=O)CSc2n[nH]c(N)n2)cc1,16.9
18,CCn1ncc(/C=N\NC(=O)c2ccc3c(c2)c(C)c(C)n3Cc2ccccc2)c1C,8
19,Cc1c(C(=O)N2CCN(Cc3ccc4c(c3)OCO4)CC2)cccc1[N+](=O)[O-],11.8
20,COc1ccc(Nc2nc(C(=O)N3CCc4cc(OC)c(OC)cc4C3)cs2)cc1,-3.32
21,COc1ccc(NC(=O)COC(=O)c2ccco2)c([N+](=O)[O-])c1,-7.81
22,CN(Cc1cnccn1)C(=O)CC1C(=O)NCCN1Cc1c(F)cccc1Cl (stereo not drawn),4.09
23,CCCCCOc1ccc(C(=O)NC(C(=O)O)C(C)C)cc1 (stereo not drawn),46.7
24,CCCCc1ccc(NC(=O)C(C)CC)cc1 (stereo not drawn),4.63
25,CCCCc1ccc(NC(=O)N[C@@H](CC(C)C)C(=O)O)cc1,-4.28

row,SMILES,inhibition [%]
1,CCc1ccc(C(=O)NC(C(=O)O)C(C)C)cc1 (stereo not drawn),56.2
2,CCc1ccc(NC(=O)N[C@H](C(=O)O)C(C)CC)cc1 (stereo partly drawn),-1.8
3,CCCCc1ccc(NC(=O)N[C@@H](C)C(=O)O)cc1,-2.39
4,CC(C)(C)NC(=O)CN(Cc1ccc(F)cc1)C(=O)Cn1nnc(-c2ccc(F)cc2)n1,2.63
5,Cc1cccc(OCCCOc2cccc3cccnc23)c1C,-0.78
6,C[C@@H](C(=O)N1CCN(C(=O)OC(C)(C)C)CC1)n1cc(CCC(=O)O)nn1,3.71
7,Cc1ccc(SCCn2nc(C(=O)O)c3ccccc3c2=O)cc1,11.2
8,Cc1cccc(NS(=O)(=O)c2ccc3c(c2)NC(=O)CC(=O)N3)c1,0.82
9,CCOC(=O)c1ccc(NC(=O)c2c(NC(=O)CCC(=O)O)sc3c2CCCCC3)cc1,4.02
10,COc1ccccc1NC(=O)c1c(NC(=O)CCC(=O)O)sc2c1CCCCC2,12
11,Cc1ccccc1C(=O)Nc1sc2c(c1C(=O)O)CCC2,25.7
12,O=C(Nc1sc2c(c1C(=O)O)CCCCC2)c1ccccc1,54.2
13,CCOc1ccccc1NC(=O)c1c(NC(=O)CCC(=O)O)sc2c1CCCCC2,3.19
14,COc1ccc(NC(=O)c2c(NC(=O)CCC(=O)O)sc3c2CCCCC3)cc1,46
15,O=C(NCCC(c1ccccc1)c1ccccc1)c1cnccn1,-1.23
16,COc1ccc(C)cc1NC(=O)C(OC(=O)CNC(=O)c1ccc(Br)cc1)c1ccccc1 (stereo not drawn),-14.5
17,CN(C)S(=O)(=O)c1ccc(NC(=O)Cn2ccsc2=N)cc1,0.8
18,c1ccc(-c2nc(NCC3CCCO3)c3oc4ccccc4c3n2)cc1 (stereo not drawn),-4.77
19,Cc1noc(C)c1COc1ccc(C(=O)OCC(=O)Nc2ccc3c(c2)OCO3)cc1,4.59
20,COc1ccc2[nH]c(C)c(CCNC(=S)Nc3ccc(F)cc3)c2c1,-5.1
21,O=C(Cn1cc2c(n1)CCCC2)N1CCc2ccccc21,3.11
22,COc1ccccc1N1CC(C)C(=O)NC1=S (stereo not drawn),8
23,Cc1ccccc1C(=O)NCC(=O)NNC(=S)NC(=O)c1ccccc1C,63.2
24,Cc1ccccc1C(=O)NNC(=S)NC(=O)c1cccnc1,80.7
25,Cc1ccccc1C(=O)NNC(=S)NC(=O)c1ccc(Cl)cc1Cl,90.7

row,SMILES,inhibition [%]
1,Cc1onc(-c2ccccc2)c1C(=O)NC(=S)NNC(=O)c1ccc(O)cc1,14.3
2,Cc1ccccc1C(=O)NC(=S)NCC(=O)c1ccccc1,0.75
3,Cc1onc(-c2ccccc2)c1C(=O)NNC(=S)NC(=O)c1ccc(Br)cc1,44.1
4,Cc1ccc(NC(=O)CN(c2ccccc2)S(=O)(=O)N(C)C)cc1,-5.3
5,CCOC(=O)c1cnc2c(C(F)(F)F)cccc2c1N1CCOCC1,6.02
6,C/C(CC(=O)N(C(C)C)C(C)C)=N\NC(=O)COc1ccc(Cl)cc1Cl,7.13
7,Cc1ccc(C(=O)Nc2ccc3cn[nH]c3c2)cc1S(=O)(=O)N1CCCCC1,4.67
8,CCOC(=O)NC(=O)CSc1nnnn1-c1ccccc1,0.74
9,OCC(O)C1OC(Nc2ccc(Cl)cc2)C(O)C1O (stereo not drawn),2.43
10,Cc1nn(S(=O)(=O)c2cccc([N+](=O)[O-])c2)c(C)c1Br,10.8
11,Cc1ccc(NC(=O)COC(=O)Cn2c(C)csc2=O)cc1C,4.89
12,Nc1n[nH]c(N)c1N=Nc1ccc(Cl)cc1Cl,47.6
13,Nc1n[nH]c(N)c1N=Nc1ccc2c(c1)OCO2,-3.08
14,Nc1nn(-c2ccccc2)c(N)c1N=Nc1ccccc1,-19.2
15,COc1ccc(N=Nc2c(N)n[nH]c2N)cc1,9.88
16,Nc1nn(-c2ccccc2)c(N)c1N=Nc1cccc(F)c1,-3.61
17,Cc1[nH]nc(N)c1N=Nc1ccc(Br)cc1,-1.99
18,Nc1n[nH]c(C2CC2)c1N=Nc1ccc(Cl)cc1,18.4
19,COC(=O)c1ccccc1N=Nc1c(N)n[nH]c1N,12.4
20,Cc1ccc(S(=O)(=O)N2CCOCC2)cc1NC(=O)CN1CCN(c2ccc(O)cc2)CC1,-10.2
21,Cc1nn(Cc2c(Cl)cccc2Cl)c(C)c1NC(=O)CCCn1nc(C)c([N+](=O)[O-])c1C,-7.34
22,CCOc1ccc(NC(=S)NN2C(C)CCCC2C)cc1 (stereo not drawn),-3.03
23,C[C@@H]1NC(=O)c2cc([N+](=O)[O-])cc(I)c2OCC[C@@H](C(N)=O)NC(=O)[C@H](CCCCN)NC1=O,21.6
